Assay results as given in PubChem BioAssay (NCI).
This is part of a sample that, as a whole, favours compounds with a hit. Of some 83,000 tested, about 20% had one in any assay.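 Growth was measured after 48 h exposure to one concentration of compound in 96-well plates. Values under 10 count as active.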

Key:
Assay in all cases: NCI-60 one-dose screen, 48 h (100 = growth as untreated, 0 = no growth, -100 = all killed)
Conditions in all cases: 10 µM unless noted
SK-MEL-2 melanoma = test system: SK-MEL-2 melanoma
EKVX NSCLC = test system: EKVX NSCLC
SN12C renal = test system: SN12C renal
UO-31 renal = test system: UO-31 renal
TK-10 renal = test system: TK-10 renal
ACHN renal = test system: ACHN renal
CAKI-1 renal = test system: CAKI-1 renal
A498 renal = test system: A498 renal
CCRF-CEM leukemia = test system: CCRF-CEM leukemia
MOLT-4 leukemia = test system: MOLT-4 leukemia
SR leukemia = test system: SR leukemia
RPMI-8226 leukemia = test system: RPMI-8226 leukemia
OVCAR-8 ovarian = test system: OVCAR-8 ovarian
OVCAR-5 ovarian = test system: OVCAR-5 ovarian
OVCAR-4 ovarian = test system: OVCAR-4 ovarian
SK-OV-3 ovarian = test system: SK-OV-3 ovarian
IGROV1 ovarian = test system: IGROV1 ovarian
OVCAR-3 ovarian = test system: OVCAR-3 ovarian
HS 578T breast = test system: HS 578T breast
NCI/ADR-RES ovarian = test system: NCI/ADR-RES ovarian

Measured: growth

CC(=O)C1C(=O)C(=O)N(c2cccc([N+](=O)[O-])c2)C1=O (stereo not given)
inactive: SK-MEL-2 melanoma 114% | EKVX NSCLC 108% | SN12C renal 101% | UO-31 renal 105% | TK-10 renal 125% | ACHN renal 104% | CAKI-1 renal 102% | A498 renal 79.2% | CCRF-CEM leukemia 106% | MOLT-4 leukemia 101% | SR leukemia 95.6% | RPMI-8226 leukemia 107% | OVCAR-8 ovarian 106% | OVCAR-5 ovarian 113% | OVCAR-4 ovarian 103% | SK-OV-3 ovarian 102% | IGROV1 ovarian 109% | OVCAR-3 ovarian 117% | HS 578T breast 93.8% | NCI/ADR-RES ovarian 113%

O=C1NC(=O)/C(=C\c2ccncc2)N1
inactive: SK-MEL-2 melanoma 104% | EKVX NSCLC 95.5% | SN12C renal 95.9% | UO-31 renal 95.5% | TK-10 renal 105% | ACHN renal 97.9% | CAKI-1 renal 100% | A498 renal 94.1% | CCRF-CEM leukemia 105% | MOLT-4 leukemia 111% | SR leukemia 92.2% | RPMI-8226 leukemia 103% | OVCAR-8 ovarian 103% | OVCAR-5 ovarian 98.3% | OVCAR-4 ovarian 98.6% | SK-OV-3 ovarian 99.2% | IGROV1 ovarian 109% | OVCAR-3 ovarian 94.3% | HS 578T breast 95% | NCI/ADR-RES ovarian 103%

COc1cccc(C(=O)O)c1OC
inactive: SK-MEL-2 melanoma 99.3% | EKVX NSCLC 91.9% | SN12C renal 96.6% | UO-31 renal 86.5% | TK-10 renal 96.2% | ACHN renal 93% | CAKI-1 renal 97.4% | A498 renal 97.4% | CCRF-CEM leukemia 107% | MOLT-4 leukemia 110% | SR leukemia 101% | RPMI-8226 leukemia 101% | OVCAR-8 ovarian 101% | OVCAR-5 ovarian 85.9% | OVCAR-4 ovarian 95% | SK-OV-3 ovarian 91.6% | IGROV1 ovarian 99.4% | OVCAR-3 ovarian 106% | HS 578T breast 88.9% | NCI/ADR-RES ovarian 99.4%

Cn1c(=O)c2[nH]c(CC(=O)O)nc2n(C)c1=O
inactive: SK-MEL-2 melanoma 105% | EKVX NSCLC 101% | SN12C renal 104% | UO-31 renal 93.5% | TK-10 renal 102% | ACHN renal 111% | CAKI-1 renal 102% | A498 renal 98.4% | CCRF-CEM leukemia 106% | MOLT-4 leukemia 103% | SR leukemia 99.3% | RPMI-8226 leukemia 108% | OVCAR-8 ovarian 102% | OVCAR-5 ovarian 106% | OVCAR-4 ovarian 118% | SK-OV-3 ovarian 106% | IGROV1 ovarian 103% | OVCAR-3 ovarian 108% | HS 578T breast 107% | NCI/ADR-RES ovarian 102%

CC1(C)OC(=O)CC1=O
inactive: SK-MEL-2 melanoma 90.9% | EKVX NSCLC 96.8% | SN12C renal 105% | UO-31 renal 92.9% | TK-10 renal 87% | ACHN renal 101% | CAKI-1 renal 90.4% | A498 renal 88.9% | CCRF-CEM leukemia 89.3% | MOLT-4 leukemia 85.1% | SR leukemia 89% | RPMI-8226 leukemia 93.4% | OVCAR-8 ovarian 97.4% | OVCAR-5 ovarian 101% | OVCAR-4 ovarian 106% | SK-OV-3 ovarian 91.6% | IGROV1 ovarian 107% | OVCAR-3 ovarian 113% | HS 578T breast 96.6% | NCI/ADR-RES ovarian 105%

O=C(OCC1CCCO1)c1ccc([N+](=O)[O-])cc1 (stereo not given)
inactive: SK-MEL-2 melanoma 103% | EKVX NSCLC 106% | SN12C renal 95.3% | UO-31 renal 86.9% | TK-10 renal 99.4% | ACHN renal 104% | CAKI-1 renal 106% | A498 renal 82.2% | CCRF-CEM leukemia 94.2% | MOLT-4 leukemia 101% | SR leukemia 116% | RPMI-8226 leukemia 103% | OVCAR-8 ovarian 99.2% | OVCAR-5 ovarian 109% | OVCAR-4 ovarian 117% | SK-OV-3 ovarian 97.9% | IGROV1 ovarian 101% | OVCAR-3 ovarian 111% | HS 578T breast 96.7% | NCI/ADR-RES ovarian 103%

O=C(NCCc1ccccc1)/C(=C\c1ccc(Cl)cc1Cl)NC(=O)c1ccccc1
inactive: SK-MEL-2 melanoma 114% | EKVX NSCLC 96% | SN12C renal 96.1% | UO-31 renal 88.5% | TK-10 renal 96.6% | ACHN renal 98.9% | CAKI-1 renal 92.9% | A498 renal 87.5% | CCRF-CEM leukemia 97.9% | MOLT-4 leukemia 94.7% | SR leukemia 87.6% | RPMI-8226 leukemia 92% | OVCAR-8 ovarian 95.3% | OVCAR-5 ovarian 101% | OVCAR-4 ovarian 98.7% | SK-OV-3 ovarian 97.6% | IGROV1 ovarian 96.3% | OVCAR-3 ovarian 94.1% | HS 578T breast 96.4% | NCI/ADR-RES ovarian 91.8%

OCCc1ccc(Cl)cc1
inactive: SK-MEL-2 melanoma 99.3% | EKVX NSCLC 97.9% | SN12C renal 94.9% | UO-31 renal 90.5% | TK-10 renal 94.7% | ACHN renal 105% | CAKI-1 renal 92.7% | A498 renal 106% | CCRF-CEM leukemia 96.9% | MOLT-4 leukemia 109% | SR leukemia 94.6% | RPMI-8226 leukemia 101% | OVCAR-8 ovarian 98.7% | OVCAR-5 ovarian 97.8% | OVCAR-4 ovarian 103% | SK-OV-3 ovarian 100% | IGROV1 ovarian 104% | OVCAR-3 ovarian 105% | HS 578T breast 95% | NCI/ADR-RES ovarian 107%
